The term AC50 denotes the concentration at which the activity in the assay is half-maximal.

Data on 94 molecules can be found in PubChem BioAssay AID1851 (National Center for Advancing Translational Sciences (NCATS), 2009).

Structures are written as SMILES. Where “and” joins values, the source holds several entries; their conditions need not be identical. Equal values may be shown once. Out of some 16,000 compounds screened, about 5,700 (36%) were called active. About 24% were inconclusive and are not listed. This is one part of the list. Values without a mark were called inactive. The call rests on the fitted dose curve; in most records, active means well fitted curve in the direction sought with a large enough effect; inconclusive means small, poorly fitted or top-dose-only effect, or effect the other way; inactive means no such curve, though single readings can be large or run the other way.
On the % scale 0 is the no-effect control and ±100 the full control effect.

Cytochrome P450 1A2 (Homo sapiens), sequence (P05177 whole entry, looked up): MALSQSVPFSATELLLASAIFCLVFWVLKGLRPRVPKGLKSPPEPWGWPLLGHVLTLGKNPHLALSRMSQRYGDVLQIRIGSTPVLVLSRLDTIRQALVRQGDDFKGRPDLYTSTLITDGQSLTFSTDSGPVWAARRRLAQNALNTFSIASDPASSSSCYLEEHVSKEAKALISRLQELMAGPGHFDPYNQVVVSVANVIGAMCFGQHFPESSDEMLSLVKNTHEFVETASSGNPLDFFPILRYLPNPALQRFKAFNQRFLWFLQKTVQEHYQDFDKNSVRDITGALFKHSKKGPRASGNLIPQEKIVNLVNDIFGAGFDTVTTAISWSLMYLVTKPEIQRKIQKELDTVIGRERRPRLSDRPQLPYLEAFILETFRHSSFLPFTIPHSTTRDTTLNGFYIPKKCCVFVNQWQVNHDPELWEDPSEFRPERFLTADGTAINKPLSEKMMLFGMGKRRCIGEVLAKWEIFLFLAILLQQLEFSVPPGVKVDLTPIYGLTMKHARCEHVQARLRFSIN

The test addresses Cytochrome P450 1A2 (Homo sapiens) (UniProt P05177). Description: Cytochrome panel assay with activity outcomes. The conditions noted are these: recombinant CYP, pro-luciferin dealkylation, luminescence, p450-cyp1a2; series mostly up to 57.1 µM; activity, negative = inhibition: at the top concentration.
With `CSc1nncc(-c2ccc(F)c(F)c2)n1`, the AC50 was 3.55 µM (active).
On to `CCOC(=O)c1c(C(C)(C)C)oc2ccc(O)cc12`, for which the AC50 was 0.251 µM (active).
Turning to `Cc1nn(-c2ccccc2)c2c1C(c1ccc(O)c(O)c1)N1C(=N2)C(Nc2ccccc2)=Nc2ccccc21` (centres undefined), the “activity, negative = inhibition” value is -3.72%.
On to `Cn1c(SC2CCCCC2=O)nnc1-c1ccncc1` (centres undefined), for which the “activity, negative = inhibition” value is -1.42%.
Turning to `Cc1cc(Cl)ccc1OCC(=O)Nc1nc(N)nc(N)n1`, the activity, negative = inhibition is 2.06% [at 2.29 µM].
Regarding `Cc1ccc(CCN2CC(C(=O)NC3CCCC3)CC2=O)cc1` (centres undefined), the “activity, negative = inhibition” value was -27.7%.
`Cc1nnc(SCc2nc(N)nc(Nc3ccccc3)n2)s1`: the AC50 was 4.47 µM (active).
Consider `Cc1ccc(CSc2nnc3c(n2)OC2(Nc4ccccc4-3)C(=O)Nc3ccc(F)cc32)cc1` (centres undefined), for which the AC50 was 14.1 µM (active).
With `CS(=O)(=O)N(CC(=O)O)Cc1ccccc1`, the activity, negative = inhibition was 4.38% [at 11.4 µM].
Take `OCCCN=C1CCCCC1`: the activity, negative = inhibition is -9.6% [at 11.4 µM].
For `COc1ccc(Cc2nnc(NC(=O)CSc3ccc(C)cc3)s2)cc1OC`, the “activity, negative = inhibition” value is -19.1%.
On to `CCSc1ncc(/C=N/Nc2ccc(F)cc2)n1C`, for which the AC50 was 2.82 µM (active).
`Cc1ccc(S(=O)(=O)NCCSc2nnnn2C)cc1`: the “activity, negative = inhibition” value is -4.13%.
As for `O=C1[C@H]2[C@H]3[C@H](O)[C@H](O)C/C(=N/OC[C@@H](O)COCc4ccco4)[C@@H]3CC[C@@H]2C(=O)N1C[C@@H]1CCCO1`, the “activity, negative = inhibition” value was 6.9% [at 11.4 µM].
Consider `Cc1cc(CNC(=O)[C@@H]2C[C@H]2[C@@H](NP(=O)(c2ccccc2)c2ccccc2)c2ccccc2)nn1C`, for which the “activity, negative = inhibition” value is -17.4%.
`CON/C=C(\C=Nc1ccccc1)c1ncc(C(F)(F)F)cc1Cl`: the AC50 was 2.24 µM (active).
`COc1cc(C)nc(N2CCCC(C(=O)Nc3cc(Cl)ccc3OC)C2)n1` (centres undefined): the AC50 was 3.55 µM (active).
For the molecule `COc1ccc(/C=N/NC(=O)c2cc(-c3ccc(C)cc3C)nc3ccccc23)cc1COC(C)=O`, the “activity, negative = inhibition” value was 6.8%.
`Cc1nn(Cc2ccc(Cl)cc2)c(C)c1NC(=O)CSc1nc2c(c(C(F)(F)F)n1)CCc1ccccc1-2`: the “activity, negative = inhibition” value was -27.6%.
On the same count and under the same terms, to `CCCc1nnc(NC(=O)CCC(=O)NCc2ccccc2OC)s1` belongs -21.1%; to `COc1cccc(C(C(=O)Nc2ccc(F)cc2)N(C(=O)Cn2nnc3ccccc32)C2CC2)c1` (centres undefined), -8.22%.
`CCCC(=O)N=C1SC2CS(=O)(=O)CC2N1c1ccc(CC)cc1` (centres undefined): the “activity, negative = inhibition” value is -25.8%.
`CC[C@]1(O)C[C@H]2CN(CCc3c([nH]c4ccccc34)[C@](C(=O)OC)(c3cc4c(cc3OC)N(C=O)[C@H]3[C@@](O)(C(=O)OC)[C@H](OC(C)=O)[C@@]5(CC)C=CCN6CC[C@]43[C@H]65)C2)C1`: the “activity, negative = inhibition” value is -7.42%.
Regarding `CN(C)CCn1c(=O)n(Cc2ccco2)c(=O)c2c3c(sc21)CCCCC3`, the AC50 was 2.24 µM (active).
Regarding `O=C(NCCc1ccccc1)C(=O)NN=C1CCCC1`, the AC50 was 12.6 µM (active).
Turning to `COc1ccc(Oc2ncc3nc(C)c(=O)n(-c4ccc(OC)cc4)c3n2)cc1`, the AC50 was 15.8 µM (active).
`CCCCNC(=O)NC1C(NC(=O)NCCCC)N(C)C(=O)N1C` (centres undefined): the AC50 result was “inactive”.
Regarding `CO[C@]1(C2=NCCN2)COc2ccccc2O1`, the “activity, negative = inhibition” value was -19%.
With `O=C(O)CSc1ccn(Cc2ccccc2)c1`, the activity, negative = inhibition is -14.3% [at 11.4 µM].
As for `COC(=O)[C@H](CCSC)NC(=O)NCc1ccccc1F`, the AC50 result is “inactive”.
For the molecule `O=C(CSCc1c(Cl)cccc1Cl)NCc1cccnc1`, the AC50 is 5.01 µM (active).
`O=c1[nH]c(=S)[nH]c2c1CN(CCCN1CCOCC1)CN2`: the activity, negative = inhibition was -13.5% [at 2.29 µM].
Regarding `Clc1ccc(CCNc2nc3ccccc3s2)cc1`, the AC50 is 11.2 µM (active).
On to `Cc1cc(Cl)ccc1NC(=O)CN1CCC(C(O)(c2ccccc2)c2ccccc2)CC1`, for which the “activity, negative = inhibition” value was -9.89%.
On to `C=C(CC1([C@@H](NP(=O)(c2ccccc2)c2ccccc2)[C@H]2C[C@@H]2CCCC)CC1)c1ccccc1`, for which the “activity, negative = inhibition” value was -15.8%.
On to `Cn1nc(C(F)(F)F)c(/C=N/OC(=O)c2ccc(Cl)cc2)c1Cl`, for which the AC50 is 12.6 µM (active).
Take `Cc1cc(Cl)nc2ccc(Cc3ccc4nc(Cl)cc(C)c4c3)cc12`: the activity, negative = inhibition is -13.2% [at 2.29 µM].
For `CCCN(CCC)S(=O)(=O)c1ccc(C(=O)O)cc1`, the activity, negative = inhibition is 0.818% [at 25.6 µM].
For the molecule `O=C(O)C12CC3(C(=O)O)CC(C(=O)O)(CC(C(=O)O)(C1)C3=O)C2=O`, the activity, negative = inhibition is -4.32% [at 2.29 µM].
Consider `CSc1ccc2c(c1)[C@H](N1CCN(C)CC1)Cc1ccccc1S2`, for which the AC50 is 31.6 µM (active).
Consider `O=C1CN2CCN(CC2)CC(=O)Nc2ccc(cc2)S(=O)(=O)c2ccc(cc2)NC(=O)CN2CCN(CC2)CC(=O)Nc2ccc(cc2)S(=O)(=O)c2ccc(cc2)N1`, for which the activity, negative = inhibition is -13.1% [at 11.4 µM].
As for `N#C/C(=C\c1c[nH]c2ccccc12)C(=O)c1ccc(O)c(O)c1`, the AC50 is 1.26 µM (active).
As for `Cc1noc(C)c1-c1cc(N2CCN(C)CC2)ncn1`, the AC50 is 10 µM (active).
In the case of `CN(C)S(=O)(=O)c1nc(Cl)c2[nH]cnc2n1`, the activity, negative = inhibition was 2.44% [at 11.4 µM].
With `COc1ccc(-c2nc3cnc(N(C)C)nc3n(C[C@H]3CCCO3)c2=O)cc1`, the AC50 is 3.16 µM (active).
On to `Cc1nc2cnc(Oc3cccc(Cl)c3)nc2n(CCC#N)c1=O`, for which the AC50 was 15.8 µM (active).
Regarding `C=CCNC(=O)c1ccc(-c2nc(-c3ccc(Cl)c(Cl)c3)cs2)cc1`, the “activity, negative = inhibition” value is -28.6%.
Still for that read-out and setting: with `CC1=NCC[N@@+]1(CCc1ccccc1)Cc1ccccc1` the figure was -17.6% [at 11.4 µM].
For `c1cncc(-c2nc(N3CCNCC3)c3ccccc3n2)c1`, the AC50 was 2.51 µM (active).
For the molecule `COc1ccc(C(=O)NC(=S)NCc2ccccc2)cc1`, the AC50 was 3.16 µM (active).
For the molecule `CCOC(=O)C1CN(S(=O)(=O)c2cccc(C(F)(F)F)c2)c2cc(CC(=O)OC)ccc2O1` (centres undefined), the “activity, negative = inhibition” value is 3.52%.
As for `COc1cc([C@H](O)C(=O)O)ccc1O`, the “activity, negative = inhibition” value was -11.9%.
Turning to `Cc1cccc(NC(=O)CC2Nc3cccc4cccc(c34)NC2=O)c1` (centres undefined), the AC50 was 5.01 µM (active).
Same read-out and setting: to `O=C(Nc1ccc(N2CCCCC2)cc1)c1cncc(Br)c1` belongs 4.47 µM (active).
On to `O=C(NCCCN1CCOCC1)C1COc2ccccc2O1` (centres undefined), for which the “activity, negative = inhibition” value is 5.54%.
Turning to `CCCC1C(=O)N(c2ccccc2)C1c1ccccc1` (centres undefined), the AC50 was 12.6 µM (active).
As for `COc1cccc(=O)c2c(C)n(-c3cc(C)cc(C)c3)c(C)c12`, the AC50 was 10 µM (active).
Regarding `COc1ccc2[nH]cc(CCNc3ccnc(-c4c(C)noc4C)n3)c2c1`, the AC50 was 2 µM (active).
In the case of `Cn1c(=O)c2[nH]c(CCCCc3nc4ccccc4[nH]3)nc2n(C)c1=O`, the activity, negative = inhibition was -15.8% [at 11.4 µM].
The same measure, in the same setting: to `CC(C)(C)OC(=O)[C@H]([C@@H]1N[C@@H](C(=O)O)C(C)(C)S1)N1C(=O)c2ccccc2C1=O` belongs -1.41% [at 2.29 µM]; to `CC(=O)Nc1ccc(N2C(=O)CSC2c2c(F)cccc2Cl)cc1` (centres undefined), -0.57%; to `O=[N+]([O-])c1ccc(Nc2nc3ccccc3s2)cc1`, -20% [at 11.4 µM].
Take `O=C(Cn1c(C(F)(F)F)nc2ccccc21)c1ccc(F)cc1`: the “activity, negative = inhibition” value is -27.8%.
`O=C(O)CSc1cc(C(F)(F)F)nc(-c2ccccn2)n1`: the AC50 entry is “inactive”.
`CC(C)C[C@@H](N)C(=O)Nc1ccc2ccccc2c1`: the AC50 is 1.58 µM (active).
Turning to `C/C(=N\N=C1\NC(=O)CC(C(=O)O)S1)c1cccs1` (centres undefined), the “activity, negative = inhibition” value is -18.6%.
Turning to `O=S1(=O)C=C(Oc2ccc3ccccc3c2)c2ccccc21`, the AC50 was 1.26 µM (active).
Regarding `NCCn1c(=O)c(CCc2ccccc2)nc2cncnc21`, the AC50 was 12.6 µM (active).
Regarding `O=C(COc1ccc(Cl)cc1)N1CCN(Cc2ccc3c(c2)OCO3)CC1`, the AC50 is 5.01 µM (active).
On to `CCCCNc1nc(-c2ccccc2)c(C(=O)OCC)cc1C#N`, for which the AC50 was 4.47 µM (active).
For `COc1ccc(COC2OC[C@]3(C)[C@H]4C5=C(CN3C(=O)OC(C)(C)C)[C@H](C)C(CO)C(CO)C5CC[C@@H]24)cc1` (some centres undefined), the “activity, negative = inhibition” value was -11.3%.
On to `O=c1c(-c2ccccc2)nc2cnc(N3CCOCC3)nc2n1C[C@H]1CCCO1`, for which the AC50 is 3.16 µM (active).
As to `CCOC(=O)N/N=C1/C[C@@H](O)[C@@H](O)[C@@H]2[C@@H]3C(=O)N([C@@H](C)c4ccccc4)C(=O)[C@H]3CC[C@@H]12`, the “activity, negative = inhibition” value was 3.79% [at 11.4 µM].
In the case of `O=C1CC(N2CCN(CCc3ccccn3)CC2)C(=O)N1c1ccc(Cl)cc1` (centres undefined), the “activity, negative = inhibition” value was -11.7%.
Take `Cc1noc(C)c1COc1cccc(C(=O)OCC(=O)N2CC(=O)Nc3ccccc32)c1`: the AC50 was 25.1 µM (active).
For the molecule `O=C(O)c1c(Br)c(Br)c(Br)c(Br)c1C1c2ccc(O)cc2Oc2cc(O)ccc21`, the activity, negative = inhibition was -6.83% [at 2.29 µM].
As to `COc1ccccc1CNc1ncncc1-c1cccnc1`, the AC50 was 0.794 µM (active).
As to `N#Cc1c(-c2cccs2)nc(SCC(=O)c2cccs2)[nH]c1=O`, the AC50 is 8.91 µM (active).
Still for that read-out and setting: with `CN(C)Cc1ccccc1-c1ccc2ncnc(NCc3ccccc3)c2c1` the figure was 15.8 µM (active).
As to `Cc1ccc(S(=O)(=O)N[C@H]2COC(=O)C/C=C\[C@@H](C)[C@H](NS(=O)(=O)c3ccc(C)cc3)COC(=O)C/C=C\[C@H]2C)cc1`, the activity, negative = inhibition was -0.94% [at 11.4 µM].
As for `Cc1nn(C(C)C(=O)N2CCc3ccccc32)c(C)c1[N+](=O)[O-]` (centres undefined), the “activity, negative = inhibition” value was -9.2%.
Turning to `NC(=O)C[C@H](N)C(N)=O`, the activity, negative = inhibition was -6.74% [at 11.4 µM].
Turning to `CC(C)NC(=O)N1CCCC2(CCN(C(=O)c3cccc(F)c3)CC2)C1`, the “activity, negative = inhibition” value is 19%.
Take `CC(C)=NO[C@@H](C)c1cn([C@H](CO)Cc2ccccc2)nn1`: the activity, negative = inhibition is -7.23% [at 11.4 µM] and -1.97% [at 11.4 µM].
As for `Cc1ccc(CCNC(=O)C2CC(c3ccccc3[N+](=O)[O-])=NO2)cc1` (centres undefined), the AC50 is 6.31 µM (active).
`O=C(Nc1cccc(F)c1)N1CC2(CCN(S(=O)(=O)c3ccccc3)CC2)C1`: the “activity, negative = inhibition” value was -28.7%.
For the molecule `O=C(CCCn1c(=S)[nH]c2cc3c(cc2c1=O)OCO3)N1CCN(c2ncccn2)CC1`, the AC50 was 12.6 µM (active).
With `CC(=O)[C@@H](C)CCO[C@@]1(C)OCC[C@@H]1C`, the activity, negative = inhibition was -19.3% [at 11.4 µM].
As for `O=S(=O)(c1ccc(Br)cc1)N1CCN(S(=O)(=O)c2ccc(Br)cc2)CC1`, the activity, negative = inhibition is -11.2% [at 11.4 µM].
In the case of `Cc1ccccc1C(=O)NNC(=O)c1ccc(F)cc1`, the “activity, negative = inhibition” value was 2.52%.
In the case of `CC1(C)CC2(CCO1)OC(=O)CC2C(=O)NCCc1ccccc1` (centres undefined), the “activity, negative = inhibition” value was 12.8%.
On to `Cc1ccc(NC(=O)CCN2C(=O)c3ccncc3C2=O)cc1`, for which the “activity, negative = inhibition” value was -35%.
Take `Cn1c(CN2CCOCC2)nnc1SCc1ccccc1`: the “activity, negative = inhibition” value was 2.44%.
`O=C(Oc1cccc(Br)c1)c1cccnc1`: the AC50 is 12.6 µM (active).
